Sampled rows, rich in hits. Any-hit rate of the full collection: about 4%.
PAX8 inh HTS – inhibitors of PAX8-driven TPO luciferase reporter, primary screen, RMG-I cells, single concentration. SteadyGlo, 24 h. inhibition, % at 12.6 µM. 1.2% of 360,000 active;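 active = mean replicate inhibition at least 60% with every replicate also reaching 60%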;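 also: luciferase light reporting Pax8 driven TPO promoter activity; plate controls were median of neutral control wells for no effect and mitoxantrone controls for full effect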
Beta cell apopt – inhibitors of cytokine-induced beta cell apoptosis, primary screen, luminescence. INS-1E cytokine-induced death, ATP luminescence, 48 h; percent of positive-control rescue, neutral wells zero. protection from apoptosis, % (test concentration not listed). 0.8% of 300,000 active. AID 435005, 2010;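 active = Every replicate reaches about 75%, or at least half do and their mean reaches it too, limit read from the data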;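 also: 0% = cytokine-treated negative control wells and 100% = positive control rescue; higher means more ATP so stronger rescue from cytokine killing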
Gli-Sufu antag – Gli-Sufu pathway antagonists, primary screen, luciferase luminescence, Sufu-KO-LIGHT cells, uHTS. Sufu-KO-LIGHT fibroblasts, Gli luciferase reporter luminescence. inhibition, % at 5 µM. 0.74% of 340,000 active. AID 588413, 2011;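 active = inhibition above about 55%, limit read from the data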;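 also: 0% = DMSO-treated cells and 100% = wells with medium but no cells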
Mdm2 MdmX PPI – inhibitors of human Mdm2-MdmX association, primary screen, cell-based, luminescence, split luciferase, SaOS-2, uHTS | inhibition, % at 8 µM | SaOS-2 split-luciferase Mdm2/MdmX complementation | 3% of 330,000 active;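 active = inhibition of at least 50% at 8 µM in the primary screen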
Shn3 3UTR inh – reduction of Shn3 3'UTR firefly luciferase signal, primary screen, Schnurri-3 inhibitor project, cell-based, Clone20 osteoblasts, set 2; Clone20 osteoblast Shn3 3'UTR firefly luciferase, 24 h; inhibition, % at 12.5 µM; 0.52% of 360,000 active; AID 588674, 2011;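 active = mean inhibition of at least 75% with every replicate also reaching 75%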;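 also: 0% = median of neutral control wells and 100% = pilot-screen positive control compound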
CSC inhib – cancer stem cell viability inhibitors, primary screen, luminescence; inhibition, % at 7.5 µM; AID 2717, 2010; 1.1% of 300,000 active; cancer stem cell-like cells viability; in the data active = inhibition above about 75%; tested in HMLE shEcad cells
Mdm2 MdmX conf – Mdm2-MdmX complex disruptors, retested hits, confirmation, luminescence, single concentration. shares compounds with Mdm2 MdmX PPI. Mdm2-MdmX binding, luminescent assay. inhibition, % at 8 µM. 55% of 10,000 active. AID 489028, 2010; in the data active = inhibition above about 40%
FLuc counter – full-length luciferase signal inhibition, confirmation, counter-screen for Mdm2/MdmX interaction inhibitor project, cell-based, single concentration, SaOS-2. shares compounds with Mdm2 MdmX PPI. SaOS-2 full-length luciferase counterscreen, luminescence. inhibition, % at 8 µM. 77% of 6,200 active. AID 504607, 2011;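 active = mean inhibition at 8 µM reaching about 37%, which flags the compound as non-specific, limit read from the data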;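 also: p53-null SaOS-2 cells with luciferase driven by a doxycycline-inducible promoter; compound on cells about two nights before reading with doxycycline added after day one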
* hit, by the source's call; x = no result shown.

SMILES	PAX8 inh HTS	Beta cell apopt	Gli-Sufu antag	Mdm2 MdmX PPI	Shn3 3UTR inh	CSC inhib	Mdm2 MdmX conf	FLuc counter
COc1cc(-c2noc(C)c2C#Cc2ccsc2)cc(OC)c1OC	52	10	x	65*	13	64	68*	78*
O=C(CCS(=O)(=O)c1ccccc1)Nc1nc2cc3c(cc2s1)OCCO3	-29	-3	-26	57*	-30	-3	28	x
COc1ccc2[nH]c3c(c2c1)CCN1C(=O)C(CC(=O)NCC24CC5CC(CC(C5)C2)C4)C[C@H](C(=O)N2CCOCC2)[C@@]31C (stereo not given in full)	30	x	3	8	-3	x	x	x
O=C(Nc1ccccc1)c1nc[nH]c1C(=O)NCCCNC(=O)c1[nH]cnc1C(=O)Nc1ccccc1	3	3	-6	39	3	-6	x	x
Cc1noc(C)c1NC(=O)N(C)C[C@@H]1OCc2ccccc2-c2ccccc2C(=O)N([C@@H](C)CO)C[C@H]1C	-15	x	x	x	x	x	x	x
COc1cc2nc(N3CCN(c4cc(C)ccc4C)CC3)nc(N)c2cc1OC	31	118*	22	95*	94*	106*	86*	51*
CCOC(=O)C1=C(c2ccccc2)N=c2s/c(=C\c3cccc(O)c3)c(=O)n2C1c1cccs1 (stereo not given)	x	20	3	78*	15	99*	29	x
C[C@@H]1CN([C@H](C)CO)C(=O)Cc2cc(NC(=O)Nc3cccc4ccccc34)ccc2O[C@@H]1CN(C)C(=O)Nc1ccc2c(c1)OCO2	-13	x	x	x	x	x	x	x
O=[N+]([O-])c1ccc(Oc2ccc(F)cc2)c2ccncc12	x	5	1	60*	12	24	56*	23
CCCN(CCC)CCCNC(=O)c1cn(CC)c2ccc(S(=O)(=O)N3CCc4ccccc4C3)cc2c1=O	3	4	39	75*	-3	1	36	63*
C[C@@H]1CN([C@H](C)CO)C(=O)c2c(c3ccccc3n2C)-c2ccccc2CO[C@@H]1CN(C)Cc1ccc(C(F)(F)F)cc1	-7	x	x	x	x	x	x	x
COc1ccccc1NC(=O)N1CC(=O)N2[C@H](CO)[C@@H](c3ccc(-c4ccccc4)cc3)[C@H]2C1	28	x	x	x	x	x	x	x
FC(F)(F)c1cc(CCN2CCNC[C@@H]2c2ccccc2)cc(C(F)(F)F)c1	-21	7	4	31	-44	32	x	x
CCCCCCCCCCCCCCCC[n+]1ccc(C(N)=O)cc1	111*	8	17	78*	69	x	77*	57*
Cc1ccc(S(=O)(=O)N(C)C[C@@H]2Oc3ccc(NC(=O)C4CC4)cc3C(=O)N([C@@H](C)CO)C[C@H]2C)cc1	2	x	x	x	x	x	x	x
COc1cccc(/C=C/C(=C2/C(=O)N(c3ccccc3)N=C2C)c2ccc(Br)cc2)c1OC	x	x	1	59*	-2	76*	10	x
O=C(N/N=C/c1ccccc1)c1[nH]c2ccc(Br)cc2c1-c1ccccc1	13	10	46	63*	-2	46	67*	83*
CCN(CC)CCN(C(=O)/C=C/c1cccs1)c1nc2ccc(F)cc2s1	0	10	15	52*	-10	36	20	x
C[C@@H]1CN([C@@H](C)CO)C(=O)c2cccc(NC(=O)C3CCCCC3)c2O[C@@H]1CN(C)C	-8	x	x	x	x	x	x	x
C[C@@H]1CN([C@@H](C)CO)C(=O)c2cc(NS(=O)(=O)c3ccc(Cl)cc3)ccc2O[C@@H](C)CCCCO[C@H]1CN(C)Cc1ccccc1	0	x	x	x	x	x	x	x
C[C@H](NC(=O)C[C@@H]1CC[C@@H]2[C@H](COC[C@H](O)CN2C(=O)Nc2ccccc2)O1)c1ccccc1	-11	x	x	x	x	x	x	x
O=c1cc(CSc2ccc(Cl)cc2)nc(-c2ccccn2)[nH]1	69*	80*	40	89*	63	94*	78*	31
